92 molecules from PubChem BioAssay AID1903 (Southern Research Specialized Biocontainment Screening …, 2009) can be followed below.

Several values for one entry are separate records, joined by “and”; a condition that tells them apart may be missing. Equal values may be shown once. Out of some 310,000 compounds screened, about 1,200 (0.39%) were called active. Only a sample is shown. Potency and affinity values are given separately. Values without a mark were called inactive. How the calls were made is not given here.

This test deals with Large T antigen (Simian virus 40) (UniProt P03070). In words: TAg ATPase/helicase activity blockers – biochemical (AID 1903). Conditions: SV40 large T antigen ATPase/helicase inhibition assay; at 20 µM; stronger effect = higher value.
Chain of Large T antigen (Simian virus 40) (P03070 whole entry, looked up): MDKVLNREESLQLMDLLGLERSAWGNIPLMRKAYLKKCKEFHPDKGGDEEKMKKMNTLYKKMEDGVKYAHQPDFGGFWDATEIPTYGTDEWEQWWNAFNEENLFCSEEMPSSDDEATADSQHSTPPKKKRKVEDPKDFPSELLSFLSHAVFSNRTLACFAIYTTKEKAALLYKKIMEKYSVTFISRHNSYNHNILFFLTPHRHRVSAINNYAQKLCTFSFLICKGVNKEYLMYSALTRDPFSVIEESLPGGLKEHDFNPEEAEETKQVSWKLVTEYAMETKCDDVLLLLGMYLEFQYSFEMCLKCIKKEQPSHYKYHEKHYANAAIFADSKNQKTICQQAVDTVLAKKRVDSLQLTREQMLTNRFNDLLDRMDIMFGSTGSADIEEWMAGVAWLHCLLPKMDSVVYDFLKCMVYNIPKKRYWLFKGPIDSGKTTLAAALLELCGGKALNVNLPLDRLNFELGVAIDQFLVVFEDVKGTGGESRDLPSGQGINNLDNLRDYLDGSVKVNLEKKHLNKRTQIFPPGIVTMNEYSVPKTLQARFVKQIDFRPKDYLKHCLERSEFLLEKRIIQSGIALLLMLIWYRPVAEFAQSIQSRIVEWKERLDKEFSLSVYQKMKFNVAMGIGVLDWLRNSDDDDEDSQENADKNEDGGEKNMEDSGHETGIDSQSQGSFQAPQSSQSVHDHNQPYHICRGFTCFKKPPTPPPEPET
For orientation: inhibition means the drop in the measured response relative to a control, in per cent. For `Cc1c(NS(=O)(=O)c2ccc(Br)s2)c(=O)n(-c2ccccc2)n1C`, the inhibition is 3.2%.
As to `O=C(NCCc1ccco1)c1cc(COc2cccc(C(F)(F)F)c2)on1`, the inhibition was 29.7%.
For `CCc1ccc(CN2CCC(n3nccc3NC(=O)Cc3ccccc3)CC2)o1`, the inhibition is 13.5%.
The result for `Cc1ccc(N(CC(=O)N/N=C/c2cccc(Br)c2)S(C)(=O)=O)cc1` reads 9.07%; that for `CCOc1cc(/C=N\NC(=O)c2c(C)nc3ccccn23)ccc1O`, 35%.
The result for `CC(C)(C)c1cc(C(=O)N/N=C/c2ccc(F)cc2)n(-c2ccccc2)n1` reads -0.35%; that for `COc1cc(/C=N/NC(=O)c2cc3ccccc3[nH]2)ccc1O`, 27.5%; that for `Cc1cc(C)n2nc(C(=O)N/N=C/c3ccc(Cl)cc3)nc2n1`, 6.6%.
Turning to `COc1cc(/C=N/NC(=O)c2cccc(C(=O)N/N=C/c3ccc(O)c(OC)c3)n2)ccc1O`, the inhibition was -2.1%.
For `COc1ccc(OC)c(/C=N\NC(=O)c2c(C)nc3cc(C)ccn23)c1` the value was 11.2%; for `CC(C)(C)c1cc(C(=O)N/N=C/c2ccccc2O)n(-c2ccccc2)n1`, 19.8%.
Take `Cc1ccc(/C=N/NC(=O)c2nc3nc(C)cc(C)n3n2)cc1`: the inhibition is 22.5%.
For `COc1ccc(S(=O)(=O)N2CCCC(C(=O)NCCC(C)C)C2)cc1` (configuration not stated) the value was 5.62%.
The result for `Cc1cccc(NC(=O)c2cc(-c3cc(C)c(C)cc3O)n[nH]2)c1` reads 4.66%; that for `CCOC(=O)Cc1c(C)nc(SC)[nH]c1=O`, 1.67%.
For `Cc1nn(C)c(Oc2ccccc2)c1CCNC(=O)CCl` the value was -0.24%.
For the molecule `COc1cccc(OC)c1C(=O)Nc1ccc(S(=O)(=O)Nc2cc(C)nc(C)n2)cc1`, the inhibition is 20.7%.
The result for `COc1ccc(N(CC(=O)NCc2ccncc2)S(=O)(=O)c2ccccc2[N+](=O)[O-])c(OC)c1` reads 2.38%.
For `COc1ccc(/C=N/NC(=O)c2ccc3nc[nH]c3c2)cc1OC` the value was 3.44%; for `COc1cc(/C=N/NC(=O)c2ccc3nc[nH]c3c2)cc(OC)c1OC`, 8.71%.
The result for `COCCSc1nc2c(c(=O)[nH]c(=O)n2C)n1CCCc1ccccc1` reads 3.03%; that for `Cc1noc(C)c1COC(=O)c1cccnc1SCC(=O)Nc1ccc2c(c1)OCO2`, 2.06%.
Regarding `Cc1ccccc1Cn1cnc2c(NS(C)(=O)=O)c(C)c(C)cc21`, the inhibition was 0.14%.
For `NC(N)=N/N=C/c1c(Cl)cccc1Cl` the value was 21.2% and 9.2%; for `Cc1c(Cl)cccc1N=C(N)N=C(N)N`, 13.8%; for `COc1ccc(OC)c(N=C2C(=O)Nc3ccccc32)c1`, 4.71%.
The result for `Cc1ccsc1/C=N/N=C1\C(=O)Nc2ccccc21` reads -4.81%; that for `COc1cc(/C=N/N=C(/C(=O)c2ccccc2)c2ccccc2)cc(OC)c1O`, 15.6%; that for `COc1cc(/C=N/N=C2/NC(=O)C(c3ccccc3)S2)ccc1O` (configuration not stated), 30.9%.
The result for `COc1ccc(O)c(/C=N/N=C2/C(=O)Nc3ccccc32)c1` reads 12.5%; that for `O=C1Nc2ccccc2/C1=N/N=C/c1cccc(O)c1`, 13.2%.
Regarding `COC(=O)c1ccc(S(=O)(=O)N2C3CCC2CC(NC(=O)C2CC2)C3)cc1` (configuration not stated), the inhibition was -2.31%.
For `CCCCN(CCCC)CCCNC(=O)C12CN(Cc3ccccc3)CC1C(c1cccc([N+](=O)[O-])c1)=NO2` (configuration not stated) the value was 6.72%; for `Cc1cc(NCc2ccccc2)n2ncc(-c3ccccc3)c2n1`, 3.96%; for `CC(=O)OC[C@H]1O[C@@H](O/N=C/C[C@@H]2C=C[C@H](OC(C)=O)[C@@H](COC(C)=O)O2)[C@H](OC(C)=O)[C@@H](OC(C)=O)[C@@H]1OC(C)=O`, 7.46%.
For `Cc1cc(NC(=O)C(C)SCC(=O)Nc2ccc(SC(F)F)cc2)no1` (configuration not stated) the value was 15.7%; for `Cc1ccc(C(=O)Cc2cc3ccccc3oc2=O)c(C)c1`, 9.25%; for `O=S(=O)(O)c1cc(O)ccc1O`, 25.8%.
For `Oc1ccc(-c2nc3ccccc3s2)c(O)c1` the value was 21%; for `O=C(Cc1ccccc1)NCc1cccnc1`, 5.27%.
On to `CC(OC(=O)Cc1n[nH]c(=O)c2ccccc12)C(=O)Nc1cccc([N+](=O)[O-])c1` (configuration not stated), for which the inhibition was 8.17%.
With `COC(=O)c1cc(NS(=O)(=O)c2ccc(Cl)c(N3C(=O)c4ccc(C(=O)O)cc4C3=O)c2)cc(C(=O)OC)c1`, the inhibition is 11.3%.
The result for `CCN1C(=O)C2(C(C(=O)c3ccc(C)o3)=C(O)C(=O)N2CCCN(C)C)c2ccccc21` (configuration not stated) reads 27.5%; that for `CCN1C(=O)C2(C(C(=O)c3cc4ccccc4o3)=C(O)C(=O)N2CCCN2CCOCC2)c2ccccc21` (configuration not stated), 16.1%.
For `CCC(=O)Nc1ccc(C(=O)NNC(=O)c2cccc(C)c2)cc1` the value was 5.14%; for `COc1cccc2c1-c1c(O)cccc1C2=O`, 9.33%; for `COc1cc(/C=C/c2ccc3cccc(O)c3n2)c(Br)cc1O`, 0.04%.
For `O=C(CSc1nnc(-c2cccnc2)n1-c1ccccc1)Nc1ccc2c(c1)OCO2` the value was 18.3%.
Regarding `N#Cc1ccsc1NC(=O)CN1C(=O)NC2(CCCC2)C1=O`, the inhibition is 13.3%.
For `CCCOc1ccc(N2C(=O)CC(NCC#N)C2=O)cc1` (configuration not stated) the value was 3.6%; for `Nc1c(-c2ccc(Cl)cc2)cnn1-c1cc(C(F)(F)F)cc(C(F)(F)F)c1`, 10.5%.
The result for `Oc1ccccc1C1=Nc2ccccc2N=C(c2cccs2)C1` reads 12.3%.
For `O=C(O)C1CC(c2ccccc2)=Nc2ccccc2S1` (configuration not stated) the value was 19.3%; for `CCn1cc(S(=O)(=O)CC(=O)Nc2cc(C)ccc2C)c2ccccc21`, 3.58%.
For `CC(=O)c1ccc(OCCCC(=O)NC2CCC(C)CC2)cc1` (configuration not stated), the inhibition is 23.9%.
For `Cc1cccc(-c2noc(CN(C)C(=O)COc3ccccc3)n2)c1` the value was 13.7%; for `Cc1nn(-c2ccccc2)c(Cl)c1C(=O)Nc1ccc(N2CCOCC2)cc1`, 9.69%; for `Cc1nn(-c2ccccc2)c(C)c1C(=O)Nc1ccc(N2CCOCC2)cc1`, 26.7%.
The result for `C/C(CC(=O)Nc1ccc2c(c1)OCCO2)=N\NC(=O)c1ccc([N+](=O)[O-])cc1Cl` reads 3.29%; that for `C/C(CC(=O)Nc1ccc(N(C)C)cc1)=N\NC(=O)c1ccc(Cl)cc1`, 21.9%.
With `C/C(CC(=O)Nc1ccc(N(C)C)cc1)=N\NC(=O)c1ccc([N+](=O)[O-])cc1`, the inhibition was 22.9%.
The result for `C/C(CC(=O)NCc1ccco1)=N\NC(=O)c1ccc(Cl)cc1Cl` reads 5.88%.
With `Cc1nnsc1C(=O)N1CCCC(N2CCN(c3cccc(C(F)(F)F)c3)CC2)C1` (configuration not stated), the inhibition is 12.9%.
The result for `COCC(=O)Nc1ccc2c(c1)OCC(=O)N2Cc1ccccc1F` reads 20.2%.
For `CC(=O)N1CCN(CC(=O)O)CC1` the value was 5.47%; for `Cn1c(N)c(C(=O)Nc2ccccc2)c(=O)[nH]c1=O`, 5.18%.
The result for `COc1ccc(OC)c(CCNC(=O)Cn2nc(C)c3c(C)n(-c4ccccc4)nc3c2=O)c1` reads 2.47%; that for `CCCNC(=O)Cn1sc2nc(C)cc(C)c2c1=O`, 8.82%; that for `O=C(CCNC(=O)Cn1ccc2ccccc2c1=O)NCCCN1CCN(c2ccccc2F)CC1`, -2.74%.
Turning to `Cc1ccc(NC(=O)Cn2sc3nc(C)cc(C)c3c2=O)c(Cl)c1`, the inhibition is 5.12%.
As to `Cn1c2ccccc2c2cnn(CC(=O)NCCCN3CCN(c4ccccc4F)CC3)c(=O)c21`, the inhibition was 9.9%.
The result for `Cc1c(Cl)cccc1NC(=O)Cn1cc(C(F)(F)F)cc(Cl)c1=O` reads 6.09%.
The result for `O=C(c1cc([N+](=O)[O-])ccc1Cl)N1c2ccccc2Sc2ccccc21` reads 3.02%.
For `Cc1cc(C)cc(OCc2nnc(SCC(=O)NC3CC3)n2C)c1` the value was -1.01%; for `CCOC(=O)N1CCC(N2C(=O)c3ccc(C(=O)NCCOC)cc3C2=O)CC1`, 5.99%; for `COc1cccc(NC(=O)Nc2cc(C)ccc2OC)c1`, 2.17%.
As to `CCCc1cc(=O)oc2cc(C)cc(OCC(=O)NCC(O)c3ccccc3)c12` (configuration not stated), the inhibition was 12.5%.
For `Cc1ccc(N2CC(=O)N(NC(=O)Nc3ccc(Cl)c(Cl)c3)CC2=O)cc1` the value was 13.8%.
The result for `O=C(CCC(=O)N1CCN(Cc2ccccc2)CC1)Nc1nnc(C2CCCCC2)s1` reads 13.1%.
For `CSCCC(NC(N)=O)C(=O)Nc1cccc(S(=O)(=O)N2CCOCC2)c1` (configuration not stated) the value was 2.59%.
On to `O=C(CCCOc1ccc(Br)cc1)NNC(=O)c1ccncc1`, for which the inhibition is 26.4%.
Regarding `CCc1ccc(NC(=O)c2cc(-c3ccco3)on2)cc1`, the inhibition is 6.38%.
The result for `O=C(CSc1cn(Cc2ccccc2)c2ccccc12)NCc1ccc(F)cc1` reads 6.13%; that for `C=CCn1c(=S)[nH]c2scc(-c3cccs3)c2c1=O`, 9.96%; that for `C=CCn1c(SCC(=O)N2CCOCC2)nc2scc(-c3ccco3)c2c1=O`, 22.1%.
The result for `C=CCn1c(SCC(=O)NCCCC)nc2scc(-c3ccco3)c2c1=O` reads 32.9%; that for `C=CCn1c(=S)[nH]c2scc(-c3ccc(C)o3)c2c1=O`, 7.5%.
For `COc1cc(/C=C/[N+](=O)[O-])ccc1OC(=O)/C=C/c1ccc(F)cc1` the value was 17.2%; for `CC(C)CCN(CCC(C)C)CC(O)Cn1c2ccccc2c(=O)c2ccccc21` (configuration not stated), 8.16%; for `CC(=O)c1cccc(NC(=S)NC(=O)c2ccccc2C)c1`, -10%.
Regarding `CC(=O)OCCCCCCCCCCC[N+]1(C)CCCCC1`, the inhibition is 27.6%.
The result for `COC(=O)CCCCCCCCCC[N+]1(C)CCCCC1` reads -2.24%.
